Only a selection was taken, and hits are over-represented in it overall.
Tg IFNy HTS: T. gondii growth inhibition under IFN-gamma | Toxoplasma gondii growth in IFN-gamma-treated host cells; hits give low values | activity change, negative = inhibition, % (no concentration beside the values) | 3.8% of 69,000 active | AID 1259416; in the data active = activity change below about -70%, passing the limit was not always enough;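 note: host cells are HeLa cells infected with Toxoplasma gondii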
A number is an active result; 0 = inactive; ! = repeats disagree.

SMILES | Tg IFNy HTS
CCCCCCCCNC(C)C(O)c1ccc(SC(C)C)cc1 (centres undefined) | -78.4!
CCSc1nc(CC(=O)N[C@@H]2C[C@H]2c2ccccc2)cs1 | 0
O=C(Cn1ncc2c(N3CCCCCC3)ncnc21)NCc1cc(F)cc(F)c1 | 0
Cc1c(C(=O)O)[nH]c2c1C(=O)CC(C)(C)C2 | 0
O=C(Cc1ccccc1)Nc1ccc(Cl)cc1 | 0
CCN(c1ccccc1C)S(=O)(=O)c1cc2c3c(c1)CCC(=O)N3CCC2 | 0
C1=C(CCNc2nc(-c3nnc(-c4ccccc4)o3)nc3ccccc23)CCCC1 | -99
C[C@]12CCC3c4ccc(OC(=O)c5ccccc5)cc4CCC3C1CC[C@@H]2O (some centres undefined) | -87
Cn1ncc2c1C(COCC1CC1)N(C(=O)c1ccc(F)cc1)CC2 (centres undefined) | 0
O=C(O)c1ccc(-c2cccc(-n3cccn3)c2)o1 | 0
COc1ccc(C(=O)N2CCc3[nH]cnc3C23CCCCC3)cc1 | 0
O=C(Cc1c(F)cccc1Cl)Nc1nncs1 | 0
O=C(CO)N1CCC2(CC1)COCCN(c1cccnc1)C2 | 0
COc1cccc(C(=O)Nc2ccc(-c3nc(Cn4cccn4)c(C)o3)cc2)c1 | -98.9
CC(C)n1nc(CN2CCOCC2)c2c1CN(Cc1ccoc1)C2 | 0
Cc1cccc2cc3c(nc12)OC(C)C(=O)N(Cc1cccnc1)C3 (centres undefined) | 0
COC(=O)c1c(NC(C)c2ccccc2)c2cccc(Cl)c2[nH]c1=O (centres undefined) | 0
COc1ccc(-c2nc(Cc3noc(-c4ccccc4)n3)c(C)o2)cc1 | 0
Cc1ccc2nc(-c3ccc(-c4ccccc4)s3)cn2c1 | 0
CCCNC(=O)c1cc2c(c(-c3cccc(-c4cc5ccccc5o4)c3)n1)[C@H](CCO)N(C(=O)NC(C)C)C2 | -71
CCN(Cc1nc(C)no1)C(=O)c1ccc(-n2nc(C)cc2C)cc1 | 0
Cc1ccc(C)c(NC(=O)c2ccc(-c3nc(CN4CCN(c5ccccc5)CC4)c(C)o3)cc2)c1 | 0
Nc1c2ccccc2nc2ccccc12 | -72.5!
Cc1cccc(-c2ncc(CN3CCCC(Cn4ccnc4C)C3)cn2)c1 (centres undefined) | 0
COc1ccc(CNC(=O)CCC2N=C3c4ccccc4N=C(SCc4ccc(Cl)cc4)N3C2=O)cc1 (centres undefined) | 0
SMILES | Tg IFNy HTS
COc1ccc(C(=O)NCCc2sc(-c3ccc(Cl)cc3)nc2C)c(OC)c1 | 0
CCCc1nc(CN(C)C(=O)c2ccc3sc(N)nc3c2)no1 | 0
COc1ncc(C(=O)Nc2ccc(N3CCCC3)c(F)c2)cn1 | 0
Nc1ccc(Sc2nc3ccccc3s2)c(Cl)c1 | 0
Cc1nc(N(C)C)nc2c1COCC21CCN(Cc2cccnc2)C1 (centres undefined) | 0
CC(C)Nc1ncnc2c1CCN(C1CCOCC1)CC2 | 0
COc1ccc2[nH]cc(C3N4CC5(C)CN3CC(C)(C4)C5=O)c2c1 (centres undefined) | 0
CC(C)Nc1nc2c(c(NC3CC3)n1)CCN(CC1CCOC1)CC2 (centres undefined) | 0
COc1cc(C[C@H]2C(=O)OC[C@@H]2Cc2ccc(OC)c(OC)c2)ccc1O | 0
Fc1cccc(NC(=S)Nc2ccc3ccccc3c2)c1 | -88
C=CCN(CC=C)C(=O)Nc1ccc2nsnc2c1 | -81.1
C=CCN(Cc1ccccc1Cl)C(=O)c1cc(C2CC2)[nH]n1 | 0
COc1cc(OC2CCN(C)CC2)ccc1Nc1ncc2c(n1)n(C1CCCC1)c(=O)n2C | 0
CC(=O)N1C(Cn2cccn2)CC2CN(Cc3ccc(C)o3)CCC21 (centres undefined) | 0
CCC(NCc1c(C(=O)N(C)Cc2ccccc2)nc2ccccn12)c1ccc(F)cc1 (centres undefined) | 0
Cc1sc2ncnc(Oc3ccc(OCc4ccccc4)cc3)c2c1C | -101
O=C(CCc1ccccc1)N1N=C(C(F)(F)F)CC1(O)c1ccc(Cl)cc1 (centres undefined) | 0
COc1ccc(CNC(=O)Cn2ncc3c(N4CCCCC4)ncnc32)cc1OC | 0
Cc1nc(-c2cc(C(=O)N3CCC(N(C)C)CC3)c3ccccn23)cn1C(C)C | 0
COc1cccc(-c2nc3c(s2)CN(C(=O)Nc2ccccc2C)CC3)c1 | 0
COc1ccc(CC(=O)N2CCc3ncnc(NC4CC4)c3CC2)cc1 | 0
CCS(=O)(=O)Nc1ccc2c(c1)C(=O)N(C)C[C@H](OC)[C@@H](C)CN(C(=O)c1ccc3c(c1)OCO3)[C@H](C)CO2 | 0
CN(C(=O)CSc1ccc(C(F)(F)F)cn1)c1c2c(nn1C)CCCC2 | 0
O=C(NCc1cccc(F)c1)c1cc2c(s1)CCN2C(=O)c1ccccc1 | -82
COc1ccccc1Oc1ccccc1C(=O)O | 0
SMILES | Tg IFNy HTS
COc1cc(OC)c(NC(=O)NCC(c2cccnc2)c2cn(C)c3ccccc23)cc1Cl (centres undefined) | 0
CC[C@@H]1C(=O)N(C)c2cnc(Nc3ccc(C(=O)NC4CCN(C)CC4)cc3OC)nc2N1C1CCCC1 | -76
O=C(CCCCCN1C(=O)c2cccc3cccc(c23)C1=O)NO | -84
Cc1cnccc1N1CCCN(C(=O)CC2COCCN2)CC1 (centres undefined) | 0
CC(C)N(Cc1ccccc1)S(=O)(=O)c1cccs1 | 0
COc1cccc(CNC(=O)c2cc3c(s2)CCN3C(=O)c2ccc(F)cc2)c1 | -87
Cc1ccc(CSC2=Nc3ccccc3C3=NC(CC(=O)NCc4cccs4)C(=O)N23)cc1 (centres undefined) | 0
CN(C)c1cccc(C(=O)N2CCc3c([nH]c4ccccc34)C2c2ccccc2)c1 (centres undefined) | -111
COC(=O)[C@@H]1Cc2c([nH]c3ccccc23)CN1C(=O)c1cc(C)nc(C)n1 | -72.5
O=c1[nH]c(CC2CC2)nc2c1CCN(Cc1cc3n(n1)CCCNC3)C2 | 0
COc1ccc2c(Oc3ccc(NC(=O)c4c(C)n(CC(C)(C)O)n(-c5ccccc5)c4=O)nc3)ccnc2c1 | -73
CCN1c2cc(C)ccc2-n2cccc2C12CCN(C(=O)Nc1cccc(C(F)(F)F)c1)CC2 | -111
COC(=O)CSC(=O)NC(=O)c1ccccc1Oc1ccc(Cl)cc1Cl | -91.7
FC(F)(F)c1ccccc1-n1ccnc1 | 0
CC(C)(C)OC(=O)N1CCCC(c2ccnc3cc(-c4cccc(F)c4)nn23)C1 (centres undefined) | 0
CCc1noc(CC)c1C(=O)Nc1nc(CS(=O)(=O)c2ccc(C)cc2)cs1 | 0

Assay outcomes as filed in PubChem BioAssay.
